Screening results from PubChem BioAssay.
BAZ2B inh: qHTS Assay for Inhibitors of BAZ2B | Potency, µM (series often up to 114 µM), inactives show at the top dose activity change, negative = inhibition, usual class: inhibitors | AID 504333, 2011 | Bromodomain adjacent to zinc finger domain protein 2B (Homo sapiens), Q9UIF8 | 360,000 compounds, 4.4% hits | AlphaScreen BAZ2B-H3K14Ac peptide displacement; note: potency is the fitted concentration of half-maximal effect; % is set by controls: 0 for no effect and ±100 for the full control effect; nearly all actives have a fitted effect of over 60% in size
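Complex of BAZ2B and biotin-H3K14Ac (50 nM apiece) forms over 30 min at RT, then faces library compounds up to 110 uM for another 30 min; AlphaScreen beads added, 20 min dark incubation, luminescence read.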
G9a block: qHTS Assay for Inhibitors of Histone Lysine Methyltransferase G9a; AID 504332, 2011; 350,000 compounds, 8.8% hits; Histone-lysine N-methyltransferase EHMT2 (Homo sapiens), Q96KQ7; Potency, µM (highest dose often 102 µM), without a hit: at the top dose activity, negative = inhibition, usual class: inhibitors; G9a H3K9 monomethylation, AlphaScreen, 2 h; note: potency is the fitted concentration of half-maximal effect; % is set by controls: 0 for no effect and ±100 for the full control effect; nearly all actives have a fitted effect of over 75% in size
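G9a (20 nM) preincubated 15 min RT with compounds, then 500 nM biotinylated H3K9 peptide and 20 uM SAM added; 2 h RT reaction. Monomethyl-H3K9 product detected by AlphaScreen with anti-H3K9me1 antibody, streptavidin donor and anti-rabbit IgG acceptor beads.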
HP1b binding inh: HTS for Inhibitors of HP1-beta Chromodomain Interactions with Methylated Histone Tails; Chromobox protein homolog 1 (Homo sapiens), P83916; AlphaScreen HP1-beta / biotin-H3K9me3 peptide binding; Potency, µM (doses to about 114 µM), for inactives: at the highest dose activity change, negative = inhibition, most hits filed as inhibitors; 390,000 compounds, 0.56% hits; AID 540317, 2011; note: potency is the fitted concentration of half-maximal effect; nearly all actives have a fitted effect of over 70% in size
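HP1-beta protein (50 nM final) preincubated 30 min at room temperature with biotinylated H3(1-18)K9me3 peptide (50 nM) in PBS pH 7.4, 0.01% Tween-20, then compound added for 30 min. AlphaScreen streptavidin donor/nickel chelate acceptor beads (10 ug/mL final), 30 min dark, luminescence read.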
CtBP-E1A inh: qHTS Assay for Inhibitors of the CtBP/E1A Interaction; activity change, % (no concentration beside the values); CtBP / adenovirus E1A interaction (AlphaScreen); AID 651724, 2012; AlphaScreen GST-E1A/His-CtBP binding, 1536-well; stronger effect = lower value; 340,000 compounds, 0.49% hits; in the data active = activity change below about -65%; inconclusive = mostly about -30% to -63%; note: % is set by controls: 0 for no effect and ±100 for the full control effect
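Homogeneous bead-based format: GST-tagged E1A captured on glutathione donor beads, His-tagged CtBP on nickel acceptor beads; compounds precede bead addition by 2 h at 37 °C.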
JMJD2A Tudor inh: qHTS Assay for Inhibitors of JMJD2A-Tudor Domain; Lysine-specific demethylase 4A (Homo sapiens), O75164; AlphaScreen JMJD2A-Tudor / H3K4me3 peptide binding; Potency, µM (doses to about 114 µM), inactives show at the top dose activity change, negative = inhibition, usual class: inhibitors; 390,000 compounds, 4.4% hits; AID 504339, 2011; note: potency is the fitted concentration of half-maximal effect; % is set by controls: 0 for no effect and ±100 for the full control effect; nearly all actives have a fitted effect of over 50% in size
Six1-Eya2 inh: qHTS Assay for Inhibitors of the Six1/Eya2 Interaction; AlphaScreen GST-Six1/His-Eya2 binding, biochemical; stronger effect = lower value; 360,000 compounds, 0.56% hits; Homeobox protein SIX1 (Homo sapiens) + Protein phosphatase EYA2 (Homo sapiens), …; activity change, % (test concentration not listed); in the data active = activity change below about -65%; inconclusive = mostly about -30% to -63%; note: % is set by controls: 0 for no effect and ±100 for the full control effect
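GST-Six1 + His-Eya2 (5X stock: 250/500 nM); Tris pH 8.0, 300 mM NaCl, 0.05% BSA, 0.02% Tween 20; GSH donor/Ni acceptor beads; 1 h 37 °C dark; AlphaScreen readout.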
* = called active by the depositor; ? = inconclusive; . = not tested or not shown; [ ] = remark or other dose. Shown are actives, neighbours in structure and some others; about 10% of the full set was active somewhere. Unless noted, calls come from the whole dose curve; as a rule, active = well fitted inhibition curve with a large enough effect; inconclusive = small, poorly fitted or top-dose-only effect; inactive = no such curve, though single readings can be large or run the other way.

SMILES	BAZ2B inh	G9a block	HP1b binding inh	CtBP-E1A inh	JMJD2A Tudor inh	Six1-Eya2 inh
COc1ccc(NC(=O)CN(C)C(=O)c2ccccc2Sc2ncnc3sc(C)c(C)c23)cc1	-21%	35µM*	29%	0	-19%	-2
NC(=O)NC(=O)Nc1ccccc1Cl	3%	1%[2.33 µM]	65%	1	-7%[57.1 µM]	2
O=c1[nH]c(/C=C\c2cccc(O)c2)nc(O)c1[N+](=O)[O-]	5%	-74%	35%	-2	-2%	-7
CCOC(=O)c1c[nH]c2c(C)ccc(Cl)c2c1=O	-18%	6%	6%	-10	28µM*	-4
CCOc1cccc2sc(NC(=O)c3ccc(S(=O)(=O)N4CCCCC4)cc3)nc12	2%	-1%[59 µM]	17%[57 µM]	.	-24%	.
CCOC(=O)c1sc2ncn(C(C)C(=O)OCC)c(=O)c2c1C (stereo not drawn)	-8%	5%[59 µM]	34%	-1	10%	3
O=C(Nc1ccc(Nc2ccncc2)cc1)c1ccc([N+](=O)[O-])cc1	-16%	-27%	24%	.	-16%	-6
CCOC(=O)c1ccc(NC(=O)CSc2nc(N)c(NC(=O)c3ccc(Br)o3)c(=O)[nH]2)cc1	-32%	?	4%	?	-20%	-79*
CCc1c(C)sc2nc3c(C(=O)N4CCOCC4)cc(C(=O)c4ccccc4O)cn3c(=O)c12	?	-43%	14%	-5	?	-8
COc1ccc2[nH]c(C)c(CCNC(=S)Nc3ccccc3C)c2c1	45µM*	50µM*	?	0	89µM*	-8
Cc1ccc(C)c(N2CCN(C(=O)C3CCN(S(=O)(=O)c4ccc5[nH]c(=O)oc5c4)CC3)CC2)c1	-20%	9%[59 µM]	65%	.	-27%	.
O=C(Nc1ccc(-n2nncc2-c2ccco2)cc1)c1ccc(F)cc1	?	50µM*	?	-16	?	-2
CCN(CC)C(=O)C1CCCN(C/C=C/c2ccccc2)C1 (stereo not drawn)	56µM*	10µM*	?	16	4.5µM*	1
O=C(Oc1ccc(C(=S)N2CCOCC2)cc1Br)c1ccccc1F	-33%	10µM*	?	7	-30%	?
Cc1c([N+](=O)[O-])cc(C(=O)Oc2cccc(C(=S)N3CCOCC3)c2)cc1[N+](=O)[O-]	?	16µM*	13%	-18	-31%	-9
COc1ccc(N2CCN(C(=O)c3ccc(C)cc3)CC2)c([N+](=O)[O-])c1	?	?	-32%	-14	?	-12
Cc1nn(-c2ccccc2)c2c1C(c1ccc([N+](=O)[O-])cc1)C(C#N)=C(N)O2 (stereo not drawn)	?	50µM*	0%	.	-33%	-14
CCOc1ccc(/C=C2/SC(=O)NC2=S)cc1	?	?	-29%	-1	?	-9
O=C1C=C(c2ccccc2)OC(c2ccccc2)O1 (stereo not drawn)	50µM*	?	81%	13	14%	2
CCOC(=O)c1c(NC(=O)c2ccc(S(=O)(=O)N(CCOC)CCOC)cc2)sc2c1CC(C)(C)NC2(C)C	1%	-8%[59 µM]	27%	.	-15%	.
COc1ccc2nc(SCC(=O)Nc3cc(OC)c(OC)cc3C(=O)O)c(C)cc2c1	-31%	56µM*	20%	-20	?	12
COc1ccc2[nH]c(=O)c(CNc3ccccc3C)cc2c1	-1%	10µM*	-2%	0	-27%	0
O=c1[nH]c(=S)[nH]c2nc[nH]c12	.	.	3%[57 µM]	.	?	.
COCc1nnc(NC(=O)CCCOc2ccccc2)s1	-2%	5%[12.7 µM]	37%	4	-26%	-2
CCN(CCCNC(=O)CCc1nc(-c2ccc(C)cc2)no1)c1cccc(C)c1	?	45µM*	?	?	-26%[11.4 µM]	-26
SMILES	BAZ2B inh	G9a block	HP1b binding inh	CtBP-E1A inh	JMJD2A Tudor inh	Six1-Eya2 inh
COc1ccc(N2CCN(C3CC(=O)N(C)C3=O)CC2)cc1 (stereo not drawn)	-6%	?	19%	3	3%	0
COc1cccc(/C=C2/SC(=S)N(CC(=O)Nc3nnc(C)s3)C2=O)c1	-6%	-6%	35%	-9	-18%	7
COc1ccc(CNC(=O)c2cnc(C)cn2)cc1	50µM*	-2%[59 µM]	17%	4	-30%	-2
COc1ccc(-n2c(-c3ccc(C)cc3)cc3c2CC(C)(C)CC3=O)c(OC)c1	14µM*	13µM*	?	.	18µM*	.
Cc1ccc2c(=O)c3ccccc3n(CCCN)c2c1C	.	3%[59 µM]	.	.	.	.
Cc1onc(-c2ccccc2)c1C(=O)NNC(=S)NC(=O)/C=C/c1cccs1	7%	13µM*	2%	-21	-22%	-18
COc1cccc(N2CCN(C(=O)C3CCN(S(=O)(=O)c4cn(C)cn4)CC3)CC2)c1	-12%	20%[59 µM]	41%	.	-5%	.
O=C(CN1CCN(C2CCCCC2)CC1)c1c[nH]c2ccccc12	?	?	46%	-1	-29%	0
Cc1ccc(NC(=O)Cn2cc(S(=O)(=O)Cc3ccc(F)cc3)c3ccccc32)cc1Cl	50µM*	-50%[59 µM]	-30%	.	56µM*	.
COc1ccc(Oc2nc3c(C)cccn3c(=O)c2/C=C(\C#N)c2nc3ccccc3[nH]2)cc1	-15%	6%[59 µM]	11%	.	-18%	.
CCCOc1ccc(-c2nn(-c3ccccc3)cc2C2NC(=O)NC(C)=C2C(=O)OC(C)C)cc1 (stereo not drawn)	?	-41%[59 µM]	7%	.	-35%	.
COc1cc(OC)cc(-c2ncc3ccccn23)c1	32µM*	7.9µM*	?	-2	2.8µM*	-6
CCCCN(Cc1cc2ccccc2[nH]c1=O)C(=O)c1cccc(Cl)c1	-7%	-4%[59 µM]	30%	.	-7%	.
CCOc1ccccc1/C=N/n1c(C2CCCCC2)n[nH]c1=S	-30%	14µM*	-7%	-10	?	-5
CCCN(CCC)S(=O)(=O)c1ccc(C(=O)NCc2n[nH]c(=S)n2-c2ccc(Cl)c(Cl)c2)cc1	?	18µM*	24%	.	?	-19
